Over roughly 2,000 compounds, “fractional viability relative to vehicle” has its median near 0.91; the lowest 2% begin near 0.045. For the sample, the lowest values were picked, then their nearest neighbours and some compounds at random.
System: TYKNU
Assay: fractional viability relative to vehicle; TYKNU is a high-grade serous ovarian cancer line; higher = less growth inhibition
Settings: 72 h
Outline: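 TYKNU control cells or lentiCRISPRv2 knockout derivatives were seeded at 500 cells per well into drug-stamped 384-well plates holding a ~2100-compound library at 2 or 10 μM, in duplicate. Cells were grown at 37 °C in 5% CO2 in RPMI 1640 with 10% FBS, and drug treatment lasted 72 h. Viability was read by Cell Titer Glo luminescence. Duplicate treatment wells were averaged and normalised to duplicate control wells from the same plate position.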

[1] = 2uM, genotype: DNM1L knockout (sgDNM1L #1)
[2] = 2uM, genotype: sgCTRLA1 (non-targeting control)
[3] = 10uM, genotype: DNM1L knockout (sgDNM1L #1)
[4] = 10uM, genotype: sgCTRLA1 (non-targeting control)

COCCOc1nc(-c2ccc(Cl)c(Cl)c2)n(-c2ccc(NC(=O)CCl)cc2)n1 [MI-2 (MALT1 inhibitor)]
fractional viability [1]: 0.786
fractional viability [2]: 1.05
fractional viability [3]: 0.792
fractional viability [4]: 0.806

Cn1cc(-c2ccc(F)c(C(F)(F)F)c2)nc1C1CCN(c2ncnc3[nH]ncc23)CC1
fractional viability [1]: 0.735
fractional viability [2]: 0.848
fractional viability [3]: 0.331
fractional viability [4]: 0.583

O=C(NS(=O)(=O)c1ccc(Br)s1)c1ccc(Cl)cc1Cl [Tasisulam]
fractional viability [1]: 0.84
fractional viability [2]: 0.973
fractional viability [3]: 0.503
fractional viability [4]: 0.726

C[C@H]1COC2=C1C(=O)C(=O)c1c2ccc2c1CCCC2(C)C [Cryptotanshinone]
fractional viability [1]: 0.306
fractional viability [2]: 0.399
fractional viability [3]: 0.0756
fractional viability [4]: 0.132

CNC(=C[N+](=O)[O-])NCCSCc1ccc(CN(C)C)o1 [Ranitidine]
fractional viability [1]: 0.91
fractional viability [2]: 1.04
fractional viability [3]: 0.719
fractional viability [4]: 0.999

OC(CNCC(O)C1CCc2cc(F)ccc2O1)C1CCc2cc(F)ccc2O1 (stereo not given) [Nebivolol]
fractional viability [1]: 0.798
fractional viability [2]: 0.981
fractional viability [3]: 0.276
fractional viability [4]: 0.606

CCN(CC)CCCC(C)Nc1nc(C)cc(Nc2ccc3nc(C)cc(N)c3c2)n1 (stereo not given)
fractional viability [1]: 0.927
fractional viability [2]: 0.862
fractional viability [3]: 0.802
fractional viability [4]: 0.667

CCN(CC)CCCC(C)Nc1c2ccc(Cl)cc2nc2ccc(OC)cc12 (stereo not given) [Quinacrine 2HCl]
fractional viability [1]: 0.491
fractional viability [2]: 0.536
fractional viability [3]: 0.0312
fractional viability [4]: 0.0211

CNCc1ccc(-c2cc(-c3nc(-c4ccc(S(=O)(=O)C(C)C)cc4)cnc3N)on2)cc1
fractional viability [1]: 0.919
fractional viability [2]: 1.19
fractional viability [3]: 0.902
fractional viability [4]: 1.1

C[N+](C)(C)CCO.[Cl-] [Choline Chloride]
fractional viability [1]: 0.782
fractional viability [2]: 1.05
fractional viability [3]: 0.777
fractional viability [4]: 0.905

C#CC[C@H](c1nc2cc(Cl)ccc2c(=O)n1Nc1ccccc1)N(CCCN)C(=O)c1cccc(Cl)c1F
fractional viability [1]: 0.249
fractional viability [2]: 0.25
fractional viability [3]: 0.0262
fractional viability [4]: 0.0115

Cc1ccc(C(=O)N(CCCN)[C@@H](c2nc3cc(Cl)ccc3c(=O)n2Cc2ccccc2)C(C)C)cc1
fractional viability [1]: 0.325
fractional viability [2]: 0.437
fractional viability [3]: 0.107
fractional viability [4]: 0.105

OC1(c2ccc(Cl)c(C(F)(F)F)c2)CCN(CCCC(c2ccc(F)cc2)c2ccc(F)cc2)CC1 [Penfluridol]
fractional viability [1]: 0.601
fractional viability [2]: 0.806
fractional viability [3]: 0.0479
fractional viability [4]: 0.065

NC(=O)[C@@H](CCC(F)(F)F)N(Cc1ccc(-c2ncon2)cc1F)S(=O)(=O)c1ccc(Cl)cc1
fractional viability [1]: 0.818
fractional viability [2]: 1.04
fractional viability [3]: 0.638
fractional viability [4]: 0.822

C1=N/C2=N/c3ccc(OCCN4CCCC4)c(c3)COC/C=C/COCc3cccc(c3)C(=C1)N2 [Pacritinib (SB1518)]
fractional viability [1]: 0.128
fractional viability [2]: 0.169
fractional viability [3]: 0.0312
fractional viability [4]: 0.029
